Active and inactive are the calls of the source.
Experiment: JC-1 mitochondrial signal, unstimulated MM1S myeloma – cell-based, JC-1 fluorescence, 24 h, 100 nL compound, profiling panel (AID 1170)
Details: MM1S mitochondrial potential, higher = more signal
Also: test concentration not given here.

SMILES	z-score
COc1ccc(COC(=O)NN=C2C[C@@H](O)[C@@H](O)[C@@H]3[C@@H]4C(=O)N([C@@H](C)c5ccccc5)C(=O)[C@@H]4CC[C@@H]23)cc1	-0.369
C[C@@H]1CC[C@H]2C(=O)N3[C@@H](CC[C@@H](C)[C@@H]3c3ccc(Br)cc3)C(=O)N2[C@H]1c1ccc(Br)cc1	1.41
CCOC(=O)CCN1C(=O)[C@H]2[C@H]3[C@H](O)[C@H](O)CC(=O)[C@@H]3CC[C@H]2C1=O	0.325
COC(=O)[C@H](CCSC)NC(=O)CC=C[C@@H](C)CO	-1.62
CCOC(=O)[C@H](Cc1ccccc1)NC(=O)CCC1CC(OC(=O)NCc2cccc3ccccc23)CC2(CCCC(COC(=O)NCCOc3ccccc3)O2)O1 (some centres not stated)	-0.883
COc1ccc(COC(=O)NN=C2C[C@@H](O)[C@@H](O)[C@@H]3[C@@H]4C(=O)N(c5cccc(Oc6ccccc6)c5)C(=O)[C@@H]4CC[C@H]23)cc1	-1.73
COc1ccc(OC[C@@H]2CC3[C@@H](c4ccc(Br)cc4)[C@H](C)CC[C@H]3C(=O)O2)cc1 (some centres not stated)	0.0404
COC(=O)[C@H](C)NC(=O)CCC1CC(OC(=O)NCc2cccc3ccccc23)CC2(CCCC(COC(=O)NCCc3ccccc3OC)O2)O1 (some centres not stated)	-1.33
COc1ccc(OC[C@@H](CO)OC)cc1	0.674
COc1ccc(COC(=O)NN=C2C[C@@H](O)[C@@H](O)[C@@H]3[C@@H]4C(=O)N(C[C@@H]5CCCO5)C(=O)[C@@H]4CC[C@@H]23)cc1	-1.38
CCOC(=O)[C@H](CC(C)C)NC(=O)CCC1CC(OC(=O)NCc2ccc3c(c2)OCO3)CC2(CCCC(COC(=O)NCCOc3ccccc3)O2)O1 (some centres not stated)	-0.0386
C=CC[C@@H]1C=C[C@H](ON=C(C)CCN2CCCCc3nc(C)c(C)cc32)[C@@H](CO)O1	-0.514
C[C@@H](c1ccccc1)N1C(=O)[C@H]2[C@H]3[C@H](O)[C@H](O)CC(=NOC[C@@H](O)COCc4ccco4)[C@H]3CC[C@H]2C1=O	-0.0829
COc1ccc(O[C@H]2C=C[C@@H](C#Cc3ccccc3)O[C@@H]2CO)cc1	-1.46
COC(=O)[C@@H]1CC[C@H](C)[C@@H](c2ccc(Br)cc2)N1C[C@@H](O)CN=[N+]=[N-]	-0.553
CC(C)=CCCC(C)=CCON=C1C[C@@H](O)[C@@H](O)[C@@H]2[C@@H]3C(=O)N(Cc4ccc5c(c4)OCO5)C(=O)[C@@H]3CC[C@@H]12	-0.909

Experiment: resazurin metabolic signal in A549 cells – cell-based, resazurin fluorescence, 24 h, PK04 Diversity Set, profiling panel (AID 1171)
Details: A549 viability, higher = more signal, called active from +8 up or from −8 down

SMILES	z-score
C=CC[C@@H]1C=C[C@H](ON=CC[C@@H]2C=C[C@H](OC(C)=O)[C@@H](COC(C)=O)O2)[C@@H](CO)O1	-0.286 (inactive)
C=CC[C@@H]1C=C[C@H](ON=C(C)CCN2CCCc3nc(C)c(C)cc32)[C@@H](CO)O1	-0.246 (inactive)
CC(=O)OC[C@H]1O[C@H](CC=NO[C@H](C)c2cn([C@@H]3COC[C@H]3O)nn2)C=C[C@@H]1OC(C)=O	-0.145 (inactive)
CC(=O)OC[C@H]1O[C@H](CCON=C(C)CCN2CCCc3nc(C)c(C)cc32)C=C[C@@H]1OC(C)=O	-0.221 (inactive)
CO[C@H]1COC(=O)[C@H](CCSC)NC(=O)CC=C[C@@H](C)[C@H](OC)COC(=O)[C@@H](OCc2ccccc2)C=C[C@@H]1C	0.886 (inactive)
CN1CCc2nc(-c3ccccc3)c(-c3ccccc3)cc2C1	0.752 (inactive)
CON=C(C)CCN1CCc2nc(-c3ccccc3)c(-c3ccccc3)cc2C1	1.73 (inactive)
CCN1C(=O)[C@H]2[C@@H]3C(=CC[C@H]2C1=O)C(=O)[C@H]1O[C@H]1[C@H]3O	-1.17 (inactive)
CC(C)C(=O)N[C@H]1CCCN1C(=O)C=Cc1ccccc1	0.182 (inactive)
CCOC(=O)[C@H](CC(C)C)NC(=O)CCC1CC(OC(=O)NCc2ccc3c(c2)OCO3)CC2(CCCC(COC(=O)NCCC(C)C)O2)O1 (some centres not stated)	0.704 (inactive)
COC(=O)CC=C[C@@H](C)[C@@H](C=NOC[C@@H](O)COCc1ccco1)NS(=O)(=O)c1ccc(C)cc1	-0.44 (inactive)
CON=C(C)CCN1CCCCc2nc(C)c(C)cc21	-0.0601 (inactive)
CC(=O)OC[C@H]1O[C@H](CCON=C(C)C)C=C[C@@H]1OC(C)=O	-0.426 (inactive)
O=C1CCCC=C1C(O)C1CCCCC1 (configuration not stated)	0.436 (inactive)
COC(=O)CC=C[C@@H](C)[C@@H](C=NOC[C@@H](C)[C@H](OCc1ccccc1)C(C)C)OC	-0.891 (inactive)
COC(=O)[C@H](C)NC(=O)CC=C[C@@H](C)[C@@H]1C=C[C@H](O)[C@@H](CO)O1	-0.521 (inactive)
C[C@@H](c1ccccc1)N1C(=O)[C@H]2[C@H]3[C@H](O)[C@H](O)CC(=NOCc4ccccc4)[C@@H]3CC[C@H]2C1=O	-0.273 (inactive)
O=C1[C@H]2[C@H]3[C@H](O)[C@H](O)CC(=NOC[C@@H](O)COCc4ccco4)[C@@H]3CC[C@H]2C(=O)N1Cc1ccc2c(c1)OCO2	0.178 (inactive)

SMILES	z-score
CCCNC(=O)OC[C@H]1O[C@H](CCON=C2C[C@@H](O)[C@@H](O)[C@@H]3[C@@H]4C(=O)N(CC)C(=O)[C@@H]4CC[C@@H]23)C=C[C@@H]1Oc1ccc(OC)cc1	-0.454 (inactive)
CC(C)CON=C1C[C@@H](O)[C@@H](O)[C@@H]2[C@@H]3C(=O)N(Cc4ccc5c(c4)OCO5)C(=O)[C@@H]3CC[C@@H]12	0.471 (inactive)
COc1ccc(COC(=O)NN=C2C[C@@H](O)[C@@H](O)[C@@H]3[C@@H]4C(=O)N([C@@H](C)c5ccccc5)C(=O)[C@@H]4CC[C@@H]23)cc1	0.0487 (inactive)
C[C@@H]1CC[C@H]2C(=O)N3[C@@H](CC[C@@H](C)[C@@H]3c3ccc(Br)cc3)C(=O)N2[C@H]1c1ccc(Br)cc1	0.632 (inactive)
CCOC(=O)CCN1C(=O)[C@H]2[C@H]3[C@H](O)[C@H](O)CC(=O)[C@@H]3CC[C@H]2C1=O	0.699 (inactive)
COC(=O)[C@H](CCSC)NC(=O)CC=C[C@@H](C)CO	-0.812 (inactive)
CCOC(=O)[C@H](Cc1ccccc1)NC(=O)CCC1CC(OC(=O)NCc2cccc3ccccc23)CC2(CCCC(COC(=O)NCCOc3ccccc3)O2)O1 (some centres not stated)	0.0235 (inactive)
COc1ccc(COC(=O)NN=C2C[C@@H](O)[C@@H](O)[C@@H]3[C@@H]4C(=O)N(c5cccc(Oc6ccccc6)c5)C(=O)[C@@H]4CC[C@H]23)cc1	1.29 (inactive)
COc1ccc(OC[C@@H]2CC3[C@@H](c4ccc(Br)cc4)[C@H](C)CC[C@H]3C(=O)O2)cc1 (some centres not stated)	0.582 (inactive)
COC(=O)[C@H](C)NC(=O)CCC1CC(OC(=O)NCc2cccc3ccccc23)CC2(CCCC(COC(=O)NCCc3ccccc3OC)O2)O1 (some centres not stated)	0.642 (inactive)
COc1ccc(OC[C@@H](CO)OC)cc1	-0.551 (inactive)
COc1ccc(COC(=O)NN=C2C[C@@H](O)[C@@H](O)[C@@H]3[C@@H]4C(=O)N(C[C@@H]5CCCO5)C(=O)[C@@H]4CC[C@@H]23)cc1	-0.547 (inactive)
CCOC(=O)[C@H](CC(C)C)NC(=O)CCC1CC(OC(=O)NCc2ccc3c(c2)OCO3)CC2(CCCC(COC(=O)NCCOc3ccccc3)O2)O1 (some centres not stated)	0.494 (inactive)
C=CC[C@@H]1C=C[C@H](ON=C(C)CCN2CCCCc3nc(C)c(C)cc32)[C@@H](CO)O1	-0.421 (inactive)
C[C@@H](c1ccccc1)N1C(=O)[C@H]2[C@H]3[C@H](O)[C@H](O)CC(=NOC[C@@H](O)COCc4ccco4)[C@H]3CC[C@H]2C1=O	-0.268 (inactive)
COc1ccc(O[C@H]2C=C[C@@H](C#Cc3ccccc3)O[C@@H]2CO)cc1	0.447 (inactive)
COC(=O)[C@@H]1CC[C@H](C)[C@@H](c2ccc(Br)cc2)N1C[C@@H](O)CN=[N+]=[N-]	0.0136 (inactive)
CC(C)=CCCC(C)=CCON=C1C[C@@H](O)[C@@H](O)[C@@H]2[C@@H]3C(=O)N(Cc4ccc5c(c4)OCO5)C(=O)[C@@H]3CC[C@@H]12	0.25 (inactive)

Reference: PubChem BioAssay
